Active and inactive are the calls of the source.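 How the source made its calls, unless noted: active means inhibition at or above 50% at 10 µM; inactive means inhibition below 50%.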
Key:
[1] = inhibitors of TNFa-induced NFkB p65 translocation, primary screen, imaging, HUVEC, MLSMR starter and 10KST1 sets (AID 438;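 active means inhibition above 20% together with a positive visual image hit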;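 further: compound added about 3h40 before a 20 min TNFalpha stimulation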;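 on inhibition: signal is the nuclear over cytoplasmic p65 intensity ratio per well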); details: HUVEC TNFa-induced p65 nuclear translocation; cell count: measured here: nuclei count (cytotoxicity indicator), at 2.08 µM; inhibition: at 2 µM, stronger effect = higher value, 0% TNFa-plus-vehicle, 100% no-TNFa wells
[2] = reduction of polyQ htt aggregates in cells – imaging, exon1htt(103Q)mCFP cells, high-content imaging, primary screen (AID 483;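 active means visual image review flags a hit and inhibition of aggregation exceeds 20%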;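 further: compound exposure lasted 3 days before fixation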;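 on nuclei count: percent of the per-plate median nuclei count of sample wells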); details: exon1htt(103Q)mCFP cell line, aggregate imaging, at 2 µM; inhibition of aggregation: stronger effect = higher value; nuclei count: measured here: cell count, toxicity
[3] = endothelial E-selectin expression blockers – imaging, HUVEC, immunofluorescence, MLSMR starter and 10KST1 sets, primary screen (AID 487;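 active means visually confirmed hit in the image check and inhibition above 20%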;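 on inhibition: signal is fraction of cell area covered by stained E-selectin grains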;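 on nuclei count: 100% = median nuclei count of all wells on the same plate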); details: HUVEC TNFalpha-induced E-selectin immunofluorescence imaging, at 2 µM; inhibition: stronger effect = higher value; nuclei count: measured here: cell number, toxicity
[4] = biological target: Voltage-gated potassium channel subunit beta-2 (Rattus norvegicus) (UniProt P62483); test: inhibitors of rat Kvbeta2 reductase activity – biochemical, NADPH fluorescence, primary screen (AID 622;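 active means fluorescence slope higher than the sample average by over 3 SD, cut at about -0.22 in these data, passing the limit was not always enough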;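 further: slope of raw intensity against log time taken from 70 to 1610 s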); details: recombinant KvBeta, 4-cyanobenzaldehyde reduction, at 10 µM, stronger effect = higher value
Chain of Voltage-gated potassium channel subunit beta-2 (Rattus norvegicus) (P62483 whole entry, looked up): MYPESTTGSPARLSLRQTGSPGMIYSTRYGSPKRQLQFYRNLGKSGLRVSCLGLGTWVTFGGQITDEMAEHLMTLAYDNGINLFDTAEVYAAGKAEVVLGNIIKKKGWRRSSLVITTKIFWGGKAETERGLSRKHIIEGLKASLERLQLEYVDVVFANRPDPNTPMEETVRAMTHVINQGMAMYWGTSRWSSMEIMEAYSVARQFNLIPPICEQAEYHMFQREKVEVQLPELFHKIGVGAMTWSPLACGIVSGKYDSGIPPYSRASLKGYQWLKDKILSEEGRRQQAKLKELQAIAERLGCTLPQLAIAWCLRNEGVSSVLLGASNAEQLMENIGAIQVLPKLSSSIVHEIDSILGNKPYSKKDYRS

[5] = biological target: Voltage-gated potassium channel subunit beta-2 (Rattus norvegicus) (UniProt P62483); test: enhancers of rat Kvbeta2 NADPH turnover – biochemical, NADPH fluorescence, primary screen (AID 623;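 active means NADPH fluorescence slope more negative than the mean of all samples by about 3 SD, 99.7% confidence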;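 further: fluorescence intensity change per second fitted from 20 to 320 s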); details: Recombinant KvBeta, NADPH fluorescence decrease slope, 10 min; at 10 µM; stronger effect = lower value
[6] = biological target: Alpha-2C adrenergic receptor (Homo sapiens) (UniProt P18825); test: compounds altering alpha2C-coupled GIRK flux – cell-based, HEK293 alpha2C/GIRK1/2, thallium flux, primary screen (AID 624;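 active means fluorescence slope after compound addition differing from the mean of all screened samples at 99.7% confidence, in either direction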;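 further: slope of fluorescence ratio to pre-addition baseline per second over 15 to 24 s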); details: thallium flux BTC fluorescence, at 10 µM, actives lie on both sides
Chain of Alpha-2C adrenergic receptor (Homo sapiens) (P18825 whole entry, looked up): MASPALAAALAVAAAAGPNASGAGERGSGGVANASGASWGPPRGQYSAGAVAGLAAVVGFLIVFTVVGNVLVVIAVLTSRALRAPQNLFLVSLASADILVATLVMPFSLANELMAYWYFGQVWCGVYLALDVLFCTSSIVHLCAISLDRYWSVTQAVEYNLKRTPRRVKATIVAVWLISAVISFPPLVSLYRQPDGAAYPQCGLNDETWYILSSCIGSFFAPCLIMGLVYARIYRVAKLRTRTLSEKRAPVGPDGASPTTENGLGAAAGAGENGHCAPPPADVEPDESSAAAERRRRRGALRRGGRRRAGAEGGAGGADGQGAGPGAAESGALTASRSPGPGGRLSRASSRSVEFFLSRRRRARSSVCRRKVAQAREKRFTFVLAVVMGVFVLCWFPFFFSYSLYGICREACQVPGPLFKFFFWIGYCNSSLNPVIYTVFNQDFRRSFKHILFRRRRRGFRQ

[7] = blockers of RIG-like receptor reporter activation – cell-based, Sendai virus stimulus, luciferase, 10K MLSCN set, TLR/RLR signaling modifier project, primary screen (AID 602276); details: HEK293 RL24 IRF3 luciferase reporter, at 10 µM, stronger effect = higher value;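 further: firefly luciferase from ISG56 promoter only with Renilla not read in this screen; 0% = Sendai virus plus DMSO and 100% = medium plus DMSO without virus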
[8] = TLR3 IRF3 reporter activation blockers – cell-based, poly I:C stimulus, luciferase, 10K MLSCN set, primary screen (AID 602277;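 active means inhibition of the reporter signal at or above 50%; inactive means inhibition below 50%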); details: HEK293-TLR3 RL24 IRF3 luciferase reporter, at 10 µM, stronger effect = higher value

Compound	cell count [1]	inhibition [1]	inhibition of aggregation [2]	nuclei count [2] [%]	inhibition [3]	nuclei count [3] [%]	fluorescence slope [4]	NADPH fluorescence slope [5]	slope [6]	inhibition [7]	inhibition [8]
N#CC(C(=O)c1ccco1)c1ccccn1 (centres undefined)	699	2.8% (inactive)	-5.3% (inactive)	108	43.2% (inactive)	94.7	-0.367 (inactive)	-2e-05 (inactive)	0.00116 (inactive)	-8.81% (inactive)	-54% (inactive)
CCn1cc(S(=O)(=O)CC(=O)Nc2ccc(OC)cc2)c2ccccc21	624	-2.4% (inactive)	7% (inactive)	82.1	-16.8% (inactive)	115	-0.528 (inactive)	-4.7e-05 (inactive)	0.00751 (inactive)	7.03% (inactive)	16.6% (inactive)
COC(=O)[C@H](C)NC(=O)Nc1cc(OC)ccc1OC	572	-15.2% (inactive)	-17.4% (inactive)	114	-11% (inactive)	103	-0.586 (inactive)	1.8e-05 (inactive)	0.00542 (inactive)	-3.29% (inactive)	-52% (inactive)
CCC(=O)Nc1ccc(NC(=O)c2cccc(OC)c2)nc1	742	-7.5% (inactive)	-5.7% (inactive)	105	-92.8% (inactive)	160	-0.465 (inactive)	1.2e-05 (inactive)	0.00556 (inactive)	-60.4% (inactive)	-106% (inactive)
COC(=O)CCC(=O)Nc1ccc(S(=O)(=O)N2CCCCCC2)cc1	743	16.7% (inactive)	-20.5% (inactive)	97.4	34.8% (inactive)	116	-0.496 (inactive)	-5.3e-05 (inactive)	0.00616 (inactive)	8.32% (inactive)	24.1% (inactive)
C=CCN=C1SCC(=O)N1S(=O)(=O)c1ccc(C)cc1	342	-0.2% (inactive)	3.3% (inactive)	91.1	-135% (inactive)	124	-0.364 (inactive)	-6.1e-05 (inactive)	0.00404 (inactive)	5.91% (inactive)	11.1% (inactive)
Clc1cccc(Nc2c3c(nc4ncnn24)CCC3)c1	416	6% (inactive)	-33.4% (inactive)	36	–	145	-0.63 (inactive)	-2.2e-07 (inactive)	0.00604 (inactive)	14.9% (inactive)	30.2% (inactive)
Cc1cc(NC(=O)c2ccccc2)ncc1NC(=O)c1ccco1	427	12.5% (inactive)	11.4% (inactive)	100	–	147	-0.603 (inactive)	2.5e-05 (inactive)	0.00711 (inactive)	7.79% (inactive)	-25.3% (inactive)
Cc1nnc(SCC(=O)N2c3ccccc3CC2C)s1 (centres undefined)	528	-31.1% (inactive)	5.8% (inactive)	55.7	-46.9% (inactive)	136	-0.521 (inactive)	-5.2e-05 (inactive)	0.00417 (inactive)	4.91% (inactive)	-5.96% (inactive)
COc1ccccc1CN1C(=S)SC(C)(C)C1NO (centres undefined)	487	10.4% (inactive)	-2.9% (inactive)	88.5	30.1% (inactive)	105	-0.499 (inactive)	-3.5e-05 (inactive)	0.00451 (inactive)	15.8% (inactive)	21.5% (inactive)
COc1ccc(Br)cc1C1N2CC3(C)CN1CC(C)(C2)C3=O (centres undefined)	435	5.6% (inactive)	6.8% (inactive)	96.9	–	148	-0.389 (inactive)	-0.000152 (inactive)	0.00688 (inactive)	-3.74% (inactive)	10.3% (inactive)
COc1ccc(-c2cc(O)cc(O)c2)cc1	397	-10.3% (inactive)	-11% (inactive)	103	-25% (inactive)	98.8	-0.49 (inactive)	-7.1e-05 (inactive)	0.00555 (inactive)	-15.5% (inactive)	-88.2% (inactive)
CCCn1c(N)c(C(=O)CSc2nnc(Cc3ccccc3)o2)c(=O)n(C)c1=O	412	1% (inactive)	4.7% (inactive)	99.8	–	150	-0.556 (inactive)	0.00012 (inactive)	0.00683 (inactive)	9.61% (inactive)	-3.84% (inactive)

— PubChem BioAssay
